Data on 46 compounds can be found in PubChem BioAssay AID2014 (Sanford-Burnham Center for Chemical Genomics, 2009).

Screen size: about 290,000 compounds; about 3,000 (1%) were called active. No rule for the calls is given here. The sample as a whole holds a higher share of actives than the screen did.

The target of this test is Polyadenylate-binding protein 1 (Homo sapiens) (UniProt P11940). Kind of test: PABP poly(A) RNA binding inhibitors, primary screen, biochemical, fluorescence polarization, uHTS (AID 2014).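 Also: calls also rest on retests at 20 µM and on dose response follow-up.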 As to conditions: stronger effect = higher value. On the technique in general: Polarisation of emitted light reports the rotation of a fluorescent probe.
Polyadenylate-binding protein 1 (Homo sapiens), sequence (P11940 whole entry, looked up): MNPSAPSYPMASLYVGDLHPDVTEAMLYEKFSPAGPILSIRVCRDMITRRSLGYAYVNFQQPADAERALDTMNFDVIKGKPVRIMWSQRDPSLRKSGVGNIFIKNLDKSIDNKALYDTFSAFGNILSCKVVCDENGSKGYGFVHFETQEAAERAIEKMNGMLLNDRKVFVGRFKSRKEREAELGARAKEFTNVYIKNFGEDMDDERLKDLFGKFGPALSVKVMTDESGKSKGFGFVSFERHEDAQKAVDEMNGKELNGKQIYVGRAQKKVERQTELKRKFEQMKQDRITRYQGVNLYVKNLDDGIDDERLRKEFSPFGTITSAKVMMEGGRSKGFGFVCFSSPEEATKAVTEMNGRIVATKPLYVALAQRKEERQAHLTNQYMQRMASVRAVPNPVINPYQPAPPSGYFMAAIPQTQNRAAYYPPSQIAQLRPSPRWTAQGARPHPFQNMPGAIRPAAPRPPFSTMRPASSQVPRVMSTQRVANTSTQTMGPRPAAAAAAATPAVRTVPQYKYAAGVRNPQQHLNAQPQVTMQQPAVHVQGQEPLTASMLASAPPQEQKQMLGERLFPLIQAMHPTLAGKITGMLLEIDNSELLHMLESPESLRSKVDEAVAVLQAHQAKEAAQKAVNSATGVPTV

What is called inhibition is the change of the read-out against control, counted positive when it falls. `COc1ccc(-c2cc(C(=O)N3CCN(Cc4ccc5c(c4)OCO5)CC3)on2)cc1OC`: the inhibition (at 35 µM) is 6.7% (inactive).
For `O=C(Cc1ccccc1)n1nc(-c2ccccc2)nc1NCc1ccco1`, the inhibition (at 35 µM) was -0.2% (inactive).
Take `O=C(NCC(=O)N1CCN(c2ccccc2F)CC1)c1cccs1`: the inhibition (at 35 µM) is 7.4% (inactive).
Take `COC(=O)CCCC1=CC2=CC(=O)C(C)(OC(=O)c3cccs3)C(=O)C2=CN1CC(C)C` (stereo not given): the inhibition by setting is: (at 35 µM) 36.8% (active); (confirmation repeats, at 20 µM) 67.3%.
On to `Cc1cc(C(=O)CSc2nc(N)cc(=O)[nH]2)c(C)n1Cc1ccco1`, for which the inhibition (at 35 µM) is 10.5% (inactive).
Still for that read-out and setting: then `O=C(OCC1O[C@@H](OC(=O)c2cc(O)c(O)c(O)c2)[C@@H](OC(=O)c2cc(O)c(O)c(O)c2)[C@@H](OC(=O)c2cc(O)c(O)c(O)c2)[C@@H]1OC(=O)c1cc(O)c(O)c(O)c1)c1cc(O)c(O)c(O)c1` (stereo not given in full), with 88.2% (active); and `COC(=O)Cc1ccc(NC(=S)NCc2ccc(Cl)cc2)cc1`, with 1.5% (inactive); and `COC(OC)c1ccnc(SCc2ccccc2Cl)n1`, with -6.4% (inactive).
Still for that read-out and setting: the same measure for `COc1ccc(O)c(C(=O)c2cnc3c(c2)c(-c2ccc(F)cc2)c(C#N)c(=O)n3C)c1`: 7.5% (inactive); for `C[C@H]1[C@H]2c3nc4ccccc4n3C[C@H]1ON2C1CCCCC1`: -0.1% (inactive).
As for `COc1ccc(Nc2ccc([N+](=O)[O-])cn2)cn1`, the inhibition is, setting by setting: (at 35 µM) 39.7% (active); (confirmation repeats, at 20 µM) 54%.
`CCOC(=O)N1CCN(Cc2nc3cc(NC(=O)CC)ccc3n2CC)CC1`: the inhibition (at 35 µM) is 1.3% (inactive).
For `CN(C)CCCNC(=S)N1CCC(c2nc3ccccc3[nH]2)CC1`, the inhibition (at 35 µM) was -6% (inactive).
For `CCC1S/C(=N/N=C/c2ccco2)NC1=O` (stereo not given), the inhibition (at 35 µM) is -11% (inactive).
As to `Oc1c(Cl)cc(Cl)c(Cl)c1Cc1c(O)c(Cl)cc(Cl)c1Cl`, the inhibition is -1.5% (active) (at 35 µM) and 84.7% (confirmation repeats, at 20 µM).
Turning to `COc1cc(CCC(=O)N2CCN(c3ccccc3Cl)CC2)cc(OC)c1OC`, the inhibition (at 35 µM) was 9.6% (inactive).
Still for that read-out and setting: then `COc1ccc(C(CNC(=O)c2cc3c(s2)CCCC3)N2CCOCC2)cc1` (stereo not given), with 11.9% (inactive); and `O=[N+]([O-])c1ccccc1/C=C/CN1CCC(O)CC1`, with 4.7% (inactive); and `COc1ccc2oc(=O)cc(CN3CCOCC3)c2c1`, with 10.8% (inactive).
For `O=C(NCc1cccc(CNC(=O)Nc2cccc(O)c2)c1)Nc1cccc(O)c1`, under “at 35 µM”, the inhibition was 3.3% (inactive).
`O=C1OC(/C=C/c2ccccc2)=NC/1=C/c1ccco1`: the inhibition was 16.6% (inactive) (at 35 µM) and 5.2% (confirmation repeats, at 20 µM).
Taken in the same sequence, the figures for `Cc1ccc(-n2ncc3c2CC(C)(C)CC3NC(=O)CCc2cnn(C)c2)cc1` (stereo not given) were 54.6% (inactive) and 27.1%.
Consider `COc1ccc(CNC(=O)CN(Cc2ccccc2Cl)C(=O)c2csnn2)cc1`, for which the inhibition (at 35 µM) was 4.9% (inactive).
Still for that read-out and setting: then `O=C(OCc1ccc(-c2ccccc2)cc1)c1cccc(O)c1`, with 10.5% (inactive); and `S=C(NCc1cccs1)Nc1ccc(Cl)cc1`, with -4.3% (inactive); and `CN1/C(=c2/s/c(=C3/C(=O)N(c4ccccc4)NC3=Nc3ccccc3)n(C)c2=O)C(C)(C)c2ccccc21`, with 79.2% (active).
Consider `CCOc1cc(C2/C(=C(/O)c3ccc(S(=O)(=O)N4CCCCC4)cc3)C(=O)C(=O)N2CCOC)ccc1O` (stereo not given), for which the inhibition (at 35 µM) was 1.6% (inactive).
On to `COc1ccccc1NC(=O)c1cc(N2C(=O)C3C4CCC(C4)C3C2=O)ccc1Cl` (stereo not given), for which the inhibition (at 35 µM) was 1.6% (inactive).
Still for that read-out and setting: the same measure for `Cc1ccc(N2C(=O)C3C4C=CC(CC4)C3C2=O)cc1Cl` (stereo not given): 0.6% (inactive).
With `Cc1ccc2c(c1)N(CC(=O)N1CCOCC1)C(=O)CO2`, the inhibition (at 35 µM) is 2.5% (inactive).
Turning to `C=CCN1C=C2C(=O)C(C)(OC(=O)CCc3ccccc3)C(=O)C=C2C=C1c1ccc(C#N)cc1` (stereo not given), the inhibition reads like this: (at 35 µM) 38.3% (active); (confirmation repeats, at 20 µM) 80.1%.
For the compound `C=CCNc1nnc(C)c2ccccc12`, the inhibition (at 35 µM) is -0.7% (inactive).
Same read-out and setting: then `CSc1ccc(/C=N/N2CCN(Cc3ccccc3Cl)CC2)cc1`, with 3.3% (inactive); and `CN1CCc2nc(SC(C(=O)O)c3ccccc3)c(C#N)c(-c3cccs3)c2C1` (stereo not given), with 68.1% (active).
Same read-out and setting: the same measure for `CN1/C(=C\C(=O)c2cccnc2Cl)C(C)(C)c2ccccc21`: -4.7% (inactive).
Consider `O=C(Cc1ccccc1F)NC1CCSc2ccccc21` (stereo not given), for which, for the setting “at 35 µM”, the inhibition is 0.4% (inactive).
Take `COc1ccc(C(CNC(=O)c2ccc(S(=O)(=O)Nc3ccccc3F)cc2)N(C)C)cc1` (stereo not given): the inhibition is 53.4% (active) (at 35 µM) and 116% (confirmation repeats, at 20 µM).
`COc1cccc(Nc2ncccc2C(=O)O)c1`: the inhibition (at 35 µM) was 11.9% (inactive).
Consider `CC(=O)c1cnc(SCCN2C(=O)c3ccccc3C2=O)nc1C`, for which the inhibition (at 35 µM) was -5.5% (inactive).
Same read-out and setting: then `Cc1ccc(-c2csc(N(Cc3ccco3)C(=O)c3cccs3)n2)cc1`, with -9.4% (inactive); and `COc1ccccc1NC(=O)CSc1nnc(C)n1CC1CCCO1` (stereo not given), with 9.2% (inactive).
As for `Fc1cccc(Cl)c1CSc1ccc(-c2ccco2)nn1`, the inhibition (at 35 µM) is -6.6% (inactive).
On the same count and under the same terms, the same measure for `CC1=C(C(=O)Nc2ccccc2)C(c2ccco2)C(C#N)=C(SCC(N)=O)N1` (stereo not given): 7.1% (inactive).
`Cc1ccc(OCC(=O)NC(C)c2ccccc2)c([N+](=O)[O-])n1` (stereo not given): the inhibition (at 35 µM) is 51.1% (inactive) and the inhibition (confirmation repeats, at 20 µM) is -6.6%.
Regarding `COc1ccc(-c2csc(Cc3nc(O)cs3)n2)cc1`, the inhibition is, setting by setting: (at 35 µM) 70.4% (active); (confirmation repeats, at 20 µM) 52.3%.
For the compound `CCc1nnc(NC(=O)Cc2cccs2)s1`, the inhibition (at 35 µM) was 10.4% (inactive).
